Screens (PubChem)
TDP1 cell CPT – growth inhibition of DT40 Tdp1-/-;hTDP1 cells with camptothecin (screen for TDP1 inhibitors). Potency, µM (top dose mostly 46.2 µM), for the others: at the top dose activity change, negative = growth inhibition, most hits filed as inhibitors. chicken DT40 Tdp1-/-;hTDP1 cells + 20 nM CPT, ATP luminescence, 48 h. actives 12% (n = 420,000); further: nearly all actives have a fitted effect of over 55% in size
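Cell growth measured by CellTiter-Glo luminescence after a minimum 48 h, 37 C compound exposure with 20 nM CPT in Tdp1-knockout DT40 cells stably expressing hTDP1, seeded 400/well; qHTS titration format.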
HT1080 IDH1KD tx – toxicity to HT-1080 IDH1 knockdown cells (counter line) | HT-1080 IDH1 knockdown viability, ATP luminescence, 48 h | Potency, µM (series often up to 46.1 µM), for the others: at the top dose activity, negative = toxicity, usual class: cytotoxic | actives 2% (n = 360,000) | AID 686971;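 further: 0% = DMSO wells and -100% = cell-free medium wells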
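Luminescent ATP read-out (CellTiter-Glo, 10 min at room temperature) after 48 h compound exposure at 37 °C gave viability of IDH1-knockdown HT-1080 cells. Activity was normalised to DMSO and cell-free wells, then fitted as concentration-response curves.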
HT1080NT lethal – kills 2HG-producing HT-1080-NT fibrosarcoma cells. AID 686970. Potency, µM (top dose mostly 46.1 µM), for inactives: at the highest dose activity, negative = less viability, usual class: cytotoxic. actives 1.6% (n = 360,000). HT-1080-NT fibrosarcoma viability, CellTiter-Glo ATP luminescence, 48 h;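 further: NT is the 2HG producing partner of a matched IDH1 knockdown line; 0% = DMSO-treated cells and -100% = media-only wells without cells; nearly all actives have a fitted effect of over 55% in size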
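Luminescent CellTiter-Glo readout after 48 hours of compound exposure at 37 degrees C defined viability of HT-1080-NT cells. Activity was normalized to DMSO wells and cell-free media wells; concentration-response curves were fitted and assigned curve classes.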
KB-V1 cytotox – kills drug-selected multidrug resistant KB-V1 cells; KB-V1 MDR cells viability, CellTiter-Glo, 72 h; Potency, µM (top dose mostly 46.1 µM), most hits filed as cytotoxic; actives 3.4% (n = 400,000); further: nearly all actives have a fitted effect of over 60% in size
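Luminescent ATP read-out (CellTiter-Glo, 10 min) measures survival of drug-selected KB-V1 MDR cells after 72 h, 37 degrees C compound exposure. Medium: phenol-red-free DMEM, 10% FBS. Values from fitted concentration-response curves.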
KB-3-1 tox – KB-3-1 parental cell cytotoxicity; KB-3-1 viability, CellTiter-Glo ATP luminescence, 72 h; Potency, µM (top dose mostly 46.1 µM), usual class: cytotoxic; actives 1.4% (n = 400,000); further: nearly all actives have a fitted effect of over 60% in size
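Using CellTiter-Glo luminescence, growth of non-resistant KB-3-1 adenocarcinoma cells is assessed 72 h after pin-tool compound addition at 37 °C. Normalized responses across the concentration series yield fitted curves.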
DT40 TDP1 no CPT – qHTS for Inhibitors of human tyrosyl-DNA phosphodiesterase 1 (TDP1): qHTS in cells in absence of CPT; DT40 Tdp1-/- hTDP1 cells, no CPT, ATP luminescence, 48 h; Potency, µM (top dose mostly 46.2 µM), inactives show top-dose activity change, negative = growth inhibition, actives largely listed as inhibitors; actives 15% (n = 420,000); AID 686978, 2013; further: nearly all actives have a fitted effect of over 55% in size
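Stably hTDP1-transfected Tdp1-null chicken DT40 cells were treated with library compounds minus camptothecin and grown for at least 48 hr at 37 °C, after which cellular ATP was quantified by luminescence.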
* = called active by the depositor; i = inactive; u = inconclusive; x = no result shown; [ ] = dose if it differs, or a comment. A selection: hits, their analogues and other compounds. The true share with any hit is near 19%. The call rests on the fitted dose curve; in most records, active means well fitted curve in the direction sought with a large enough effect; inconclusive means small, poorly fitted or top-dose-only effect, or another doubt; inactive means no such curve, though single readings can be large; an effect the other way counts as inactive or inconclusive. Unless noted, on the % scale 0 is the no-effect control and ±100 the full control effect; potency means the concentration at half of the fitted maximal effect.

SMILES	TDP1 cell CPT	HT1080 IDH1KD tx	HT1080NT lethal	KB-V1 cytotox	KB-3-1 tox	DT40 TDP1 no CPT
Cc1ccc(CCNC(=O)c2ccc(CSc3nc4ccncc4n3Cc3ccc(F)cc3)cc2)cc1	16µM*	x	x	i	i	16µM*
COc1ccc(CCNS(=O)(=O)c2ccc(Cl)cc2)cc1OC	-28%	-15%	0%	i	i	-10%
Cc1ccnc2cc(Cl)cc(Cl)c12	-15%	x	x	i	i	-3%
CS(=O)(=O)Nc1cccc(-c2ccc3ncnc(N4CCOCC4)c3c2)c1	4.1µM*	x	x	x	x	13µM*
COc1ccc(N2CCN(C(=O)CCn3cnc4onc(-c5ccc(F)cc5)c4c3=O)CC2)cc1	23µM*	x	x	i	i	u
Cc1ccc(C(=O)NC(=S)Nc2ccc(NC(=O)c3cccc(Cl)c3)cc2)cc1	-28%	26µM*	u	i	i	u
O=[N+]([O-])c1ccc(-c2nnc(-c3ccccc3)c(N3CCOCC3)n2)cc1	-20%	3%	3%	12µM*	i	u
Cc1ccc(N2CCN(S(=O)(=O)c3ccc4oc(=O)c5ncn(C)c5c4c3)CC2)c(C)c1	-10%	x	x	x	x	u
CN(C)c1ccc(CCC2C=Cc3ccccc32)cc1 (centres undefined)	u	x	x	i	i	u
CCOc1ccccc1CN1CCC(n2nccc2NC(=O)CCCc2ccccc2)CC1	u	-26%	-3%	i	i	18µM*
NC(=O)c1cccc(-c2ccnc3c2CC(C(=O)NCCc2ccccc2)O3)c1 (centres undefined)	15µM*	7.3µM*	u	i	u	23µM*
CN(C)C(=O)c1ccc(-c2ccc3ncnc(NCc4cccs4)c3c2)cc1	-28%	x	x	x	x	-25%
COc1ccccc1Nc1ncnc2ccccc12	u	9%	7%	i	i	-4%
COc1ccc(Nc2nc(N)nc(CSC(=S)N3CCN(c4ccccc4)CC3)n2)cc1	u	-2%	-2%	i	i	18µM*
O=C(c1ccc(CS(=O)c2cccc(Cl)c2)o1)N1CCCCCC1 (centres undefined)	-8%	10%	10%	23µM*	i	23µM*
CCCc1cc(=O)oc2cc(C)c3c(C(C)(C)C)coc3c12	u	x	x	u	i	u
O=C(c1cc2sccc2n1Cc1ccccc1)N1CCc2ccccc21	-18%	u	-22%	10µM*	i	u
COc1ccc(OC)c(/C(O)=C/C(=O)C(=O)Nc2cc(C)cc(C)c2)c1	u	0%	0%	u	i	18µM*
CCCCCn1c(=S)[nH]c2cc(C(=O)N3CCCC3)ccc2c1=O	2%	4%	24%	u	i	-10%
Cn1cc(-c2nnnn2-c2ccc(Cl)cc2)c(C(F)(F)F)n1	u	-1%	1%	i	i	u
CC1(C)C2CCC1(C)C(NC(=O)/C=C/c1ccccc1)C2 (centres undefined)	u	2%	-18%	i	i	18µM*
COC(=O)[C@@]12C[C@@H](CC(=O)N3CCCCC3)C(=O)N(Cc3ccco3)C1=CCC(C)(C)C2	23µM*	4%	11%	u	i	u
COc1ccc(NC(=O)c2oc3ccccc3c2NC(=O)c2ccco2)cc1	u	u	4%	u	i	18µM*
CC(C)[C@H](NC(=O)NC1CCN(Cc2ccccc2)CC1)C(=O)O	-15%	12%	-3%	i	i	-16%
Nc1[nH]c(C(=O)c2ccccc2)c(-c2ccc(F)cc2)c1C(=O)NCc1ccccc1	-1%	9%	6%	i	i	-1%
SMILES	TDP1 cell CPT	HT1080 IDH1KD tx	HT1080NT lethal	KB-V1 cytotox	KB-3-1 tox	DT40 TDP1 no CPT
FC(F)Oc1ccc(-c2c[n+]3c(n2-c2ccccc2)CCCCC3)cc1	2.1µM*	u	u	i	u	1.5µM*
O=C(CN1C(=O)c2ccccc2S1(=O)=O)Nc1ccc(S(=O)(=O)Nc2ncccn2)cc1	-10%	-3%	-5%	i	i	-6%
CC(Oc1ccc(F)cc1)C(=O)Nc1cc(S(=O)(=O)N2CCOCC2)ccc1N1CCCCC1 (centres undefined)	u	-15%	-4%	u	i	16µM*
Cn1cnc2c(=O)oc3ccc(S(=O)(=O)N4CCN(c5ccccc5F)CC4)cc3c21	-9%	x	x	u	i	-23%
CC(C(=O)Nc1cc([N+](=O)[O-])ccc1Cl)N1CCN(c2ccccc2O)CC1 (centres undefined)	u	u	u	10µM*	u	13µM*
O=c1[nH]c(=O)n(Cc2ccco2)c2c1C(C(F)(F)F)(C(F)(F)F)N=C(CCc1ccccc1)N2	18µM*	10µM*	u	i	i	u
CCC1CCCCN1C(=O)Cn1c(=O)cc(C(F)(F)F)c2c(C)nn(C)c21 (centres undefined)	u	x	x	i	i	u
c1ccc(CN2CCN(Cc3c[nH]c4ccccc34)CC2)cc1	2.1µM*	-6%	-8%	i	i	10µM*
COc1ccc(NS(=O)(=O)Cc2ccccc2)cc1OC	-11%	-20%	0%[9.24 µM]	i	i	-20%
CN(C)c1ccc(NC(=O)Cn2cc(S(=O)(=O)Cc3ccccc3Cl)c3ccccc32)cc1	u	x	x	x	x	8.2µM*
COc1cccc(C2/C(=C(/O)c3ccc4c(c3)OCO4)C(=O)C(=O)N2CCN2CCOCC2)c1 (centres undefined)	27%	7%	9%	i	i	17%
Nc1ncnc(N2CCc3ccccc32)c1[N+](=O)[O-]	5.8µM*	6%	-5%	13µM*	u	7.3µM*
Cc1ccc(S(=O)(=O)N2CCN(c3nc(Nc4ccccc4O)nc4ccccc34)CC2)cc1	u	18%	19%	x	x	u
CCOc1ccc2c(c1)NC(c1cccs1)=NC(c1ccc(F)cc1)=N2	23µM*	x	x	i	i	u
